Shiga inhibitor: inhibitors of Shiga toxin in Vero cells; Vero cells, Shiga toxin protein synthesis inhibition reporter; inhibition, % at 38.7 µM; 9.2% of 290,000 active; in the data active = inhibition mostly above about 28%, no sharp cut-off; inactive = mostly below about 43%; also: 0% is about no effect
SARS PLP yeast: SARS-CoV PLP inhibition in yeast. S. cerevisiae expressing SARS-CoV PLpro, growth rescue. Potency, µM (series often up to 32.9 µM), without a hit: at the top dose activity, positive = growth rescue, usual class: activators. 0.19% of 330,000 active; also: potency is read from the fitted curve at half-maximal effect; 0% is about no effect; nearly all actives have a fitted effect of over 55% in size
LmPK inhibitor: inhibitors of Leishmania mexicana pyruvate kinase; purified LmPK, Kinase-Glo ATP luminescence, 1 h; Potency, µM (top dose mostly 57.5 µM), inactives show at the top dose activity change, negative = inhibition, most hits filed as inhibitors; 0.37% of 290,000 active; active = well fitted curve in the direction sought with a large enough effect; inconclusive = small, poorly fitted or top-dose-only effect, or another doubt; inactive = no such curve, though single readings can be large; an effect the other way counts as inactive or inconclusive; also: potency is read from the fitted curve at half-maximal effect; % is scaled to controls: 0 for no effect and ±100 for the full control effect
Target sequence (Q27686 whole entry, looked up): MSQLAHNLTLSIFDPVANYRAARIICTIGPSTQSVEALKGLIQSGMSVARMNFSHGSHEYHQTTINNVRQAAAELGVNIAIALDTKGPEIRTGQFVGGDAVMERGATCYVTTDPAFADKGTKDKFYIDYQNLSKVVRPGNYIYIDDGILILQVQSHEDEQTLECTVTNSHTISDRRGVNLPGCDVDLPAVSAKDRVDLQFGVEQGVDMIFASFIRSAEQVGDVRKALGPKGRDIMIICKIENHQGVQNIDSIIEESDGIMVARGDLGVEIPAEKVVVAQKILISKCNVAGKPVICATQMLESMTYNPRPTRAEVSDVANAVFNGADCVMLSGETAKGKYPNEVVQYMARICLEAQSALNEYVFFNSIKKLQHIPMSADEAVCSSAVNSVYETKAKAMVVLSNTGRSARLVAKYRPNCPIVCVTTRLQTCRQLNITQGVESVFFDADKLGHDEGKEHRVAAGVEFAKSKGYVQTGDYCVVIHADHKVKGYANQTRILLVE
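Screened at intermediate enzyme activity to detect both inhibitors and activators: LmPK at 0.1 nM, with a 0.5 nM enzyme column as activation reference. PEP 0.5 mM, ADP 0.1 mM; ATP detected by luminescence after 1 h.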
Cycloheximide cs: affects cycloheximide protein synthesis inhibition readout, counter-screen; cell reporter, cycloheximide protein synthesis inhibition counterscreen; max response, %; 12% of 300,000 active; AID 2314; in the data active = max response mostly above about 13%, no sharp cut-off; inactive = mostly below about 14%; also: read at 38.3 µM for the half of the compounds with a filed dose; 0% is about no effect
Tb PYK inh: inhibitors of Trypanosoma brucei pyruvate kinase; Q57TT1; TbPYK enzyme, Kinase-Glo Plus ATP luminescence, 45 min; Potency, µM (doses to about 76.8 µM), inactives show at the highest dose activity, negative = inhibition, hits mostly inhibitors; 0.12% of 410,000 active; active = well fitted curve in the direction sought with a large enough effect; inconclusive = small, poorly fitted or top-dose-only effect, or another doubt; inactive = no such curve, though single readings can be large; an effect the other way counts as inactive or inconclusive; also: potency is read from the fitted curve at half-maximal effect; % is scaled to controls: 0 for no effect and ±100 for the full control effect; nearly all actives have a fitted effect of over 50% in size
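Luminescence from Kinase-Glo Plus, added after a 45-minute room-temperature reaction, served as the end-point read-out. The enzyme and substrate were preincubated with compound before ADP (130 uM final) initiated turnover. Concentration-effect curves came from normalized qHTS data.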
NS1 inh: influenza NS1 inhibition; Potency, µM (top dose mostly 46.1 µM), inactives show at the highest dose activity, positive = more growth; AID 2326; 0.4% of 270,000 active; also: potency is read from the fitted curve at half-maximal effect; actives are rising curves; nearly all actives have a fitted effect of over 50% in size
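OD600 was taken as the measure of yeast growth restored by compound in an NS1-expressing S. cerevisiae strain. Cells had been washed out of glucose medium and diluted 1:100 into galactose -URA medium, pH 6.0.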
An asterisk follows results filed as active; u = inconclusive; x = not tested or not shown; [ ] = another dose, or the depositor's remark. Shown is part of a subset that was picked to be rich in hits. Unless noted, calls follow the shape of the full dose curve.

SMILES | Shiga inhibitor | SARS PLP yeast | LmPK inhibitor | Cycloheximide cs | Tb PYK inh | NS1 inh
COc1cc(/C=C2\CCc3c2nc2ccccc2c3C(=O)O)cc(OC)c1OC | 17.1 | 0.6% | 6.4% | 5.2 | -0.4% | 3.1%
Cc1ccnc(NC(=O)C2CCN(S(=O)(=O)c3cccc(C(F)(F)F)c3)CC2)c1 | 38.9 | -0.9% | -3.3% | 14.4* | -4.5% | -1.7%
CCOC(=O)Cc1csc(NC(=O)Nc2ccc(OC(F)(F)F)cc2)n1 | 45.3* | 0.2% | -0.5% | 22.7* | 2.6% | 2.9%
CCCCCCCCNCCS(=O)(=O)NC1CCCCC1 | x | x | x | x | -4.8% | x
Cc1c(C(=O)N2CCc3ccccc3C2)oc2ccc(Br)cc12 | x | -23.9% | x | x | 0.5% | x
CC(C)n1c(/C=C/c2ccccc2)nc2ccccc21 | 78.9* | -25.1% | -5.6% | 29.9* | -6.7% | -18.7%
COc1ccccc1C(=O)NNC(=O)c1ccccc1 | x | -5.8% | -28.4% | 34.0* | -1.5% | -10.5%
C=CCNc1oc(-c2cccc(Cl)c2)nc1C#N | x | -1.4% | x | x | -4.1% | x
O=C(CCCn1c(=O)oc2ccccc21)N1CCc2ccccc2C1 | 37.9* | 2.4% | -4.4% | 26.6* | 1.8% | -5.6%
O=C(Nc1cccc(S(=O)(=O)N2CCCCC2)c1)c1cccs1 | 22.9 | 10.3% | -3.5% | -2.7 | -4.6% | -7.7%
CCN1CCN(Cc2ccc(C)cc2)CC1 | -9.7 | 11.2% | 2.7% | -1.2 | 7.0% | 0.6%
Cc1oc2ncn(C)c(=O)c2c1C(=O)N1CCN(c2ccc(Cl)cc2)CC1 | x | x | x | x | -4.3% | x
COc1ccc(C2=Nn3c(nnc3-c3cccc(OC)c3OC)SC2)c(OC)c1 | -6.3 | x | x | -1.9 | x | x
C/C(NC(=O)c1ccccc1F)=C1\C(=O)C[C@@H]2[C@H]1C2(C)C | 34.7 | -1.4% | 0.6% | 13.9* | -13.2% | -22.5%
Nc1cc([N+](=O)[O-])cc2oc(-c3ccccc3)cc12 | 53.5* | -1.3% | 0.3% | 53.0* | 0.1% | 2.0%
Cc1cc(Cl)ccc1NC(=O)c1cc(S(=O)(=O)N2CCOCC2)cn1C | x | x | x | x | 2.5% | x
N#Cc1ccc(NC(=O)Nc2ccc(Cl)cc2)cc1 | 60.6* | -40.8% | 1.2% | 38.2* | -1.9% | -44.0%
Cc1csc2nc(COc3ccc(NC(=O)c4ccccc4F)cc3)cc(=O)n12 | x | x | x | x | 2.5% | x
CCCCNc1n[n+](C)c(-c2cccc(C)c2)s1 | 21.1 | -1.3% | 1.4% | 1.4 | x | -39.9%
COc1ccc(CCC(=O)NCCOc2ccc(Cl)cc2)cc1 | 40.2 | -0.8% | -7.5% | 31.7* | 0.4% | -33.0%
COC(=O)c1ccccc1NC(=O)Nc1ccc2c(c1)OCO2 | 61.3 | 11.3% | 3.4% | 16.4* | -0.2% | -1.0%
Cc1nn(C)cc1CNC(=O)C1(C)CC1(Cl)Cl (configuration not stated) | 8.8 | 13.8% | 2.7% | -2.4 | -7.3% | 3.9%
CN1CCN(C(=O)c2cc(-c3cccc(Cl)c3)on2)CC1 | 41.5 | 7.4% | -5.3% | 33.8* | -3.4% | -9.0%
N#Cc1ccccc1S(=O)(=O)N1CCN(CC(O)CN2CCOCC2)CC1 (configuration not stated) | x | -0.2% | x | x | -1.0% | x
CCCCn1nnnc1SCC(=O)c1ccc(C)c(C)c1 | 19.1 | -17.5% | 0.6% | 37.8* | 4.8% | -56.6%
SMILES | Shiga inhibitor | SARS PLP yeast | LmPK inhibitor | Cycloheximide cs | Tb PYK inh | NS1 inh
Cc1ccc(C)c(NC(=O)Cn2nc(C)c3nn(-c4ccc(Cl)cc4)c(C)c3c2=O)c1 | x | x | x | x | 3.4% | x
COc1ccc(CCN(C)C(=O)c2ccc(S(=O)(=O)NCc3ccco3)cc2)cc1OC | 80.7* | 7.1% | 0.2% | 54.7* | -0.9% | 10.9%
CCOC(=O)c1ccc(NS(=O)(=O)c2cc3c4c(c2)CCN4C(=O)CC3)cc1 | x | 1.2% | x | x | -2.9% | x
Cc1cc(C)cc(NC(=O)CSc2nc(=O)n3cc(C)ccc3n2)c1 | x | -2.4% | x | x | -2.6% | x
CC(C)(C)C1CCc2onc(C(=O)Nc3cnn(Cc4ccc(F)cc4)c3)c2C1 (configuration not stated) | -13.1 | 2.0% | 7.2% | -2.9 | -3.7% | -6.6%
Cc1onc(C(=O)Nc2sc3c(c2C(N)=O)CCCC3)c1[N+](=O)[O-] | 34.2 | -3.3% | -12.0% | 20.1* | u | -46.7%
CC(/C=C/c1ccccc1F)=N\NC(=O)c1ccc(Cl)cc1 | 28.6 | -1.4% | 0.9% | 13.7* | -24.0% | 6.5%
Cc1cc(C)cc(NC(=O)c2ccc3nc[nH]c3c2)c1 | 63.5* | 9.1% | -5.8% | 10.6 | 7.2% | 7.1%
COc1cc(C2C3=C(CCCC3=O)Nc3ccc4ncccc4c32)ccc1O (configuration not stated) | 31.4 | -0.3% | 8.7% | 14.6* | -19.2% | x
O=c1cc(-c2ccccc2)nc(SCc2nc(-c3ccccc3Cl)no2)[nH]1 | x | x | x | x | 7.0%[15.4 µM] | x
O=C(NC1CCCCC1)c1cc(-c2cccs2)on1 | 117.0* | 16.8% | -4.4% | 49.5* | -4.3% | -5.0%
CN(c1ccc(C(=O)Nc2ccccc2C(F)(F)F)cc1)S(C)(=O)=O | 40.9* | 5.5% | 0.4% | 20.3 | 12.0% | -1.9%
COc1ccc(O)c(/C=N/c2nc3ccccc3n2C)c1 | -2.7 | 5.6% | -16.9% | 1.1 | -3.0% | 21.2%
COc1cccc2cc(C(=O)N3CCN(c4ccccn4)CC3)c(=O)oc12 | 35.4 | 6.1% | -7.6% | 32.0* | 4.8% | 7.6%
Fc1ccc(Nc2nc(-c3cccc(Cl)c3)c3c(n2)-c2ccccc2OC3)cc1 | x | x | x | x | -3.7% | x
Cc1cc(C)n(-c2ccc(C(=O)Oc3ccc4c(c3)OCO4)cc2)n1 | 32.5* | -9.4% | 1.1% | 17.6* | -9.2% | -65.1%
O=C(NCCc1cn2cccnc2n1)C1CCC(=O)N(Cc2ccccc2F)C1 (configuration not stated) | x | x | x | x | -9.2% | x
N#CCCN/N=C(/Cc1nc2ccccc2[nH]1)c1cccc(Cl)c1 | 99.0* | 6.2% | 5.0% | 42.7* | 0.4% | 10.5%
CCOC(=O)[C@]12CCC=C1N(Cc1ccccc1)C(=O)[C@H](CC(=O)NCc1ccccc1)C2 | x | x | x | x | -0.5% | x
CCN=c1scc(-c2cccs2)n1/N=C/c1cc(OC)ccc1O | 41.1 | 0.3% | -4.3% | 51.1* | -16.6% | -15.6%
O=C(c1ccco1)N1CCN(c2ncnc3c(-c4ccc(Cl)cc4)nsc23)CC1 | 101.0* | -0.6% | -7.8% | 47.9* | 0.0% | -2.7%
Cc1ccc(O)c(CNc2cnc3ccccc3c2)c1 | x | u | 2.4% | 10.7 | u | -58.6%
Cc1nc2c(C(=O)NCCCN(CC(C)C)CC(C)C)cnn2c(C)c1Cc1c(F)cccc1Cl | x | x | x | x | 1.0% | x
COc1cc(OC)cc(C(=O)Nc2cccc(C(C)=O)c2)c1 | 47.7* | -0.4% | u | 24.7* | -1.7% | -12.4%

Screens from PubChem BioAssay.
